What all share (test): protein-binding microarray (PBM); PBM: ~300 nM protein, 6 mM HEPES pH 7.8, 80 mM KCl, 0.5 mM EDTA, 0.5 mM EGTA, 6% glycerol, 35 ng/ul poly-dIdC, 1% milk, 1 h, room temperature; Ap Aiptasia and Nv Nematostella (sea anemones) / Co Capsaspora / Aq Amphimedon (sponge) / Dm Drosophila / Hu human; RHD is the Rel homology domain; high values mean tight binding
Settings in all cases: dsDNA, one strand shown

Test [1] deals with T1, GST-Ap-NF-kB RHD (Exaiptasia pallida (Aiptasia), UniProt A0A913YAJ5 2-422).
T1 sequence: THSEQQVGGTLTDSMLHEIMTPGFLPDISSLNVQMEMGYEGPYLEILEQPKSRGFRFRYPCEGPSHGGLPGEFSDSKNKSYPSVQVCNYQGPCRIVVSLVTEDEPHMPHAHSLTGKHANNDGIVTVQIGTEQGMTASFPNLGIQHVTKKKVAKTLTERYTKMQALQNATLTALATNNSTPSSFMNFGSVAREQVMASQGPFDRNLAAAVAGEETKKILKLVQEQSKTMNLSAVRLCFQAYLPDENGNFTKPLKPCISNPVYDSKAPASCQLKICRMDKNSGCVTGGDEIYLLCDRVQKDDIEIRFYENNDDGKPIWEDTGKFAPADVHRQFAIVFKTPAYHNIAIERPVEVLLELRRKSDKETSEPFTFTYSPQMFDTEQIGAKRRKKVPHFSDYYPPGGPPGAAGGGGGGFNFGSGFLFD

In test [2] the target is T2, GST-Nv-NF-kB (Cys allele) (Nematostella vectensis, UniProt E5G601 2-411).
T2 sequence: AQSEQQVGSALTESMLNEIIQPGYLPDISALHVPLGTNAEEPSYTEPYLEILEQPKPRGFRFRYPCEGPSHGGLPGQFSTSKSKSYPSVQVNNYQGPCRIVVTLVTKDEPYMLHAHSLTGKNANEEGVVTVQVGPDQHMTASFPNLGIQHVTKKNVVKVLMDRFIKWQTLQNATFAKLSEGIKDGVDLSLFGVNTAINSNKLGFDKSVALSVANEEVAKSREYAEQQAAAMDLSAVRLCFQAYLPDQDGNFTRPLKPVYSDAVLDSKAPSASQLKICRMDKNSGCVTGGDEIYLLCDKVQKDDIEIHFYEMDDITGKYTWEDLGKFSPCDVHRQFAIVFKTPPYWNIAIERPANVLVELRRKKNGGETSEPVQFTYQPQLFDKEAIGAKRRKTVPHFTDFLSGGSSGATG

Test [3] deals with T3, GST-Co-NF-kB (Capsaspora owczarzaki, UniProt F1ARL5 200-546).
T3 sequence: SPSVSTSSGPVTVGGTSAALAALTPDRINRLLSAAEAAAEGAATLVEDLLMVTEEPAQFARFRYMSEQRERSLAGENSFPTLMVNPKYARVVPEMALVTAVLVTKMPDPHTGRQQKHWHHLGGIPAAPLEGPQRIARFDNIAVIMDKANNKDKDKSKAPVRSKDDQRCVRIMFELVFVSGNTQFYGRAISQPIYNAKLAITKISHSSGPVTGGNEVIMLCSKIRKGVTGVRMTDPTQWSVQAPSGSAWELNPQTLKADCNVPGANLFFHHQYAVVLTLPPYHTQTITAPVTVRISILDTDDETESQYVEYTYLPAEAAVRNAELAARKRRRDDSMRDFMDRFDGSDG

Test [4] has as its target T4, GST-Dm-Relish (Drosophila melanogaster, UniProt Q94527 99-473).
T4 sequence: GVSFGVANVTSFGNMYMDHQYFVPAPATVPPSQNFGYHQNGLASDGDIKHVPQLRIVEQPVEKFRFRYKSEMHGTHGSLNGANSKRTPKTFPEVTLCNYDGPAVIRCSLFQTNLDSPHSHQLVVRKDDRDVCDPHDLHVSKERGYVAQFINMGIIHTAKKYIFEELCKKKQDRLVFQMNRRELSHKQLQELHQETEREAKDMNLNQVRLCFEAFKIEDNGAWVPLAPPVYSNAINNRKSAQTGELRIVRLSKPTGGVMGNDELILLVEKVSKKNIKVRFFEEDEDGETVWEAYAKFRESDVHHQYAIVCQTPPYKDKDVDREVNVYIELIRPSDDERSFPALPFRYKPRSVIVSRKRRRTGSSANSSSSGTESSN

Test [5] concerns the target T5, GST-Aq-NF-kB (Amphimedon queenslandica, UniProt A9Y5G7 2-389).
T5 sequence: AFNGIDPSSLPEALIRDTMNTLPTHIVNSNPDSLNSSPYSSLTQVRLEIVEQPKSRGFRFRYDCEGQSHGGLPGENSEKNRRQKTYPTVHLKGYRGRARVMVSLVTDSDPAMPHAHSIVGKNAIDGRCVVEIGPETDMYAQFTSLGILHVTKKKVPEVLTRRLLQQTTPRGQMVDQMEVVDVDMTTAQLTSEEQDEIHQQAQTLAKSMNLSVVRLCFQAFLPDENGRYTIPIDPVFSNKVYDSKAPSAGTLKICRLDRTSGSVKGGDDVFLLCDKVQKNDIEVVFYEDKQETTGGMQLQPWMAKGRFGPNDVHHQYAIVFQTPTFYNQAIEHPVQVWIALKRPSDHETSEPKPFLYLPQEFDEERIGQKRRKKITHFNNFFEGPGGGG

The target in test [6] is GST-Hu-p50 (Homo sapiens, UniProt P19838 7-356).
Sequence of GST-Hu-p50 (P19838 7-356): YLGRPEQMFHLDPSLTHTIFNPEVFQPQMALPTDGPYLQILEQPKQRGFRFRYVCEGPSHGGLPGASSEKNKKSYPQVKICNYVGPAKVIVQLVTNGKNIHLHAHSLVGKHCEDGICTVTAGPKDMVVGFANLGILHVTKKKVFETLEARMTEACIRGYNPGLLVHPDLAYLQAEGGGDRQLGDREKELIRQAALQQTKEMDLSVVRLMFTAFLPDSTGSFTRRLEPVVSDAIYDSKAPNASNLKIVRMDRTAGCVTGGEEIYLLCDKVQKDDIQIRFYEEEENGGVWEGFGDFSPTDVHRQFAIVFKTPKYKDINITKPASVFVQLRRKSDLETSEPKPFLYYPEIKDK

Consider “CCGATTAACATCAGAAAAATCCCTGATGTTAATCGGGTCTTGATTCGCTTGACGCTGCTG”, for which the binding signal in test [1] stood at 5.42 z-score; in test [2], 6.84 z-score; in test [3], 2.27 z-score; in test [4], 9.03 z-score; in test [5], 7.2 z-score; in test [6] it was 5.46 z-score.

For “CCGATTAACATCAGGAAAGCCCCTGATGTTAATCGGGTCTTGATTCGCTTGACGCTGCTG”, the binding signal came to 7.03 z-score in test [1]; 9.89 z-score in test [2]; 1.05 z-score in test [3]; 8.43 z-score in test [4]; 9.59 z-score in test [5]; 6.88 z-score in test [6].

For “CCGATTAACATCAGGGATTTTTATGATGTTAATCGGGTCTTGATTCGCTTGACGCTGCTG”, the binding signal in test [1] worked out at 5.66 z-score; in test [2] it was 6.48 z-score; in test [3], 1.77 z-score; in test [4], 7.93 z-score; in test [5] it was 6.66 z-score; in test [6] it was 5.31 z-score.

“CCGATTAACATCAGATAACCCCCTGATGTTAATCGGGTCTTGATTCGCTTGACGCTGCTG”: the binding signal in test [1] stood at 7.2 z-score; in test [2], 5.72 z-score; in test [3], 2.43 z-score; in test [4], 6.66 z-score; in test [5], 6.11 z-score; in test [6] it was 5.79 z-score.

In the case of “CCGATTAACATCAAGAGTCCCCCTGATGTTAATCGGGTCTTGATTCGCTTGACGCTGCTG”, the binding signal was 7.54 z-score in test [1]; 5.23 z-score in test [2]; 5.05 z-score in test [3]; 5.74 z-score in test [4]; 5.26 z-score in test [5]; 5.46 z-score in test [6].

Take “CCGATTAACATCAAAAAAACCCTTGATGTTAATCGGGTCTTGATTCGCTTGACGCTGCTG”: the binding signal came to 4.62 z-score in test [1]; 5.48 z-score in test [2]; 1.11 z-score in test [3]; 6.8 z-score in test [4]; 6.78 z-score in test [5]; 5.45 z-score in test [6].

On to “CCGATTAACATCAGGGTAATTTATGATGTTAATCGGGTCTTGATTCGCTTGACGCTGCTG”, for which the binding signal is 4.07 z-score in test [1]; 6.3 z-score in test [2]; 3.64 z-score in test [3]; 3.68 z-score in test [4]; 6.31 z-score in test [5]; 4.9 z-score in test [6].

Regarding “CCGATTAACATCAAAAAACCCCATGATGTTAATCGGGTCTTGATTCGCTTGACGCTGCTG”, the binding signal in test [1] was 6.53 z-score; in test [2], 7.08 z-score; in test [3], 2.59 z-score; in test [4], 9.52 z-score; in test [5], 6.77 z-score; in test [6], 6.62 z-score.

With “CCGATTAACATCAGGAACTCCCCTGATGTTAATCGGGTCTTGATTCGCTTGACGCTGCTG”, the binding signal in test [1] was found to be 8.99 z-score; in test [2], 7.4 z-score; in test [3] it was 3.87 z-score; in test [4], 7.91 z-score; in test [5], 8.17 z-score; in test [6], 5.57 z-score.

For the sequence “CCGATTAACATCAGGGGGAGTTATGATGTTAATCGGGTCTTGATTCGCTTGACGCTGCTG”, the binding signal in test [1] was determined as 6.7 z-score; in test [2], 5.95 z-score; in test [3], 7.05 z-score; in test [4] it was 5.28 z-score; in test [5] it was 6.18 z-score; in test [6], 6.55 z-score.

For the sequence “CCGATTAACATCAGGGGCTTACCTGATGTTAATCGGGTCTTGATTCGCTTGACGCTGCTG”, the binding signal in test [1] is 4.59 z-score; in test [2] it was 6.21 z-score; in test [3], 1.88 z-score; in test [4] it was 5.58 z-score; in test [5], 7.25 z-score; in test [6] it was 4.8 z-score.

Turning to “CCGATTAACATCAGGCATCCCCCTGATGTTAATCGGGTCTTGATTCGCTTGACGCTGCTG”, the binding signal in test [1] was 6.28 z-score; in test [2] it was 5.13 z-score; in test [3], 3.74 z-score; in test [4], 6.22 z-score; in test [5], 6.35 z-score; in test [6] it was 5.3 z-score.

As for “CCGATTAACATCAGATCCCCCCCTGATGTTAATCGGGTCTTGATTCGCTTGACGCTGCTG”, the binding signal in test [1] is 8.16 z-score; in test [2] it was 5.56 z-score; in test [3], 6.72 z-score; in test [4], 5.21 z-score; in test [5] it was 5.39 z-score; in test [6], 5.36 z-score.

With “CCGATTAACATCAAACCTTCCCCTGATGTTAATCGGGTCTTGATTCGCTTGACGCTGCTG”, the binding signal stood at 4.68 z-score in test [1]; 5.62 z-score in test [2]; 6.54 z-score in test [3]; 3.12 z-score in test [4]; 4.92 z-score in test [5]; 4.13 z-score in test [6].

As for “CCGATTAACATCAATATCCCCCCTGATGTTAATCGGGTCTTGATTCGCTTGACGCTGCTG”, the binding signal came to 7.34 z-score in test [1]; 5.13 z-score in test [2]; 8.06 z-score in test [3]; 5.53 z-score in test [4]; 5.74 z-score in test [5]; 5.69 z-score in test [6].

With “CCGATTAACATCAAAATGCCCCCTGATGTTAATCGGGTCTTGATTCGCTTGACGCTGCTG”, the binding signal came to 5.68 z-score in test [1]; 5.66 z-score in test [2]; 4.18 z-score in test [3]; 5.29 z-score in test [4]; 6.11 z-score in test [5]; 5.37 z-score in test [6].

In the case of “CCGATTAACATCAGGATATCCCCTGATGTTAATCGGGTCTTGATTCGCTTGACGCTGCTG”, the binding signal amounted to 8.1 z-score in test [1]; 7.01 z-score in test [2]; 3.66 z-score in test [3]; 7.25 z-score in test [4]; 7.17 z-score in test [5]; 5.46 z-score in test [6].

Turning to “CCGATTAACATCAGGGGGGATACTGATGTTAATCGGGTCTTGATTCGCTTGACGCTGCTG”, the binding signal in test [1] stood at 6.78 z-score; in test [2], 4.85 z-score; in test [3], 6.57 z-score; in test [4], 5.55 z-score; in test [5], 4.94 z-score; in test [6], 5.66 z-score.

Take “CCGATTAACATCACAACGACCCCTGATGTTAATCGGGTCTTGATTCGCTTGACGCTGCTG”: the binding signal in test [1] stood at 2.27 z-score; in test [2], 1.3 z-score; in test [3], 1.28 z-score; in test [4], 1.08 z-score; in test [5] it was 2.48 z-score; in test [6], 1.12 z-score.

On to “CCGATTAACATCAGGCCTTCCCCTGATGTTAATCGGGTCTTGATTCGCTTGACGCTGCTG”, for which the binding signal in test [1] is 6.39 z-score; in test [2], 6.79 z-score; in test [3] it was 2.84 z-score; in test [4], 9.6 z-score; in test [5], 7.14 z-score; in test [6] it was 4.63 z-score.

Turning to “CCGATTAACATCAAAATACCCCTTGATGTTAATCGGGTCTTGATTCGCTTGACGCTGCTG”, the binding signal in test [1] came out at 6.2 z-score; in test [2] it was 6.38 z-score; in test [3] it was 4.02 z-score; in test [4], 5.65 z-score; in test [5] it was 6.58 z-score; in test [6], 6.17 z-score.

Regarding “CCGATTAACATCAGGGGGGAGAATGATGTTAATCGGGTCTTGATTCGCTTGACGCTGCTG”, the binding signal stood at 6 z-score in test [1]; 4.08 z-score in test [2]; 7.95 z-score in test [3]; 3.85 z-score in test [4]; 4.82 z-score in test [5]; 6.41 z-score in test [6].

For the sequence “CCGATTAACATCACGAAAACCCCTGATGTTAATCGGGTCTTGATTCGCTTGACGCTGCTG”, the binding signal in test [1] was found to be 6.45 z-score; in test [2], 5.36 z-score; in test [3] it was 2.45 z-score; in test [4] it was 7.06 z-score; in test [5], 5.3 z-score; in test [6] it was 6.06 z-score.

In the case of “CCGATTAACATCAACACTCCCCCTGATGTTAATCGGGTCTTGATTCGCTTGACGCTGCTG”, the binding signal turned out to be 5.32 z-score in test [1]; 4.24 z-score in test [2]; 5.26 z-score in test [3]; 2.43 z-score in test [4]; 4.25 z-score in test [5]; 5.34 z-score in test [6].

As to “CCGATTAACATCACGCATCCCCCTGATGTTAATCGGGTCTTGATTCGCTTGACGCTGCTG”, the binding signal in test [1] was determined as 6.1 z-score; in test [2] it was 4.9 z-score; in test [3], 4.65 z-score; in test [4], 3.44 z-score; in test [5] it was 4.33 z-score; in test [6] it was 5.14 z-score.
